The list is not random: actives were taken first. Their share in the collection is about 2.3%.
Rce1 inhib – yeast Rce1p protease inhibitors, primary screen, biochemical, fluorescence, cell-free homogeneous; CAAX prenyl protease 2 (Saccharomyces cerevisiae (strain ATCC 204508 / S288c)), Q03530; yeast membranes, quenched prenylated peptide cleavage fluorescence; calls only; actives 0.27% (n = 290,000); AID 2563, 2010;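 active = fall in fluorescence gain of 50% or more versus controls, with final raw signal at or below 3038400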
PfM18AAP inh – PfM18AAP inhibitors, malaria aminopeptidase, primary screen, biochemical, QFRET, recombinant enzyme. M18 aspartyl aminopeptidase (Plasmodium falciparum 3D7). H-Glu-NHMec fluorogenic cleavage. inhibition, % at 7.35 µM. actives 1.2% (n = 290,000);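 active = inhibition above the campaign mean inhibition over all tested compounds plus 3 SD, cut at about 28% in these data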
DNA FID counter – compounds displacing fluorescent DNA intercalator, primary screen, artefact control for HCV NS3 helicase inhibitor project, biochemical, FID fluorescence; inhibition, % at 7.9 µM; DNA fluorescent intercalator displacement; actives 0.17% (n = 290,000); in the data active = inhibition above about 37%;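 note: higher means more ethidium bromide displaced from hairpin DNA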
Kir21 inh – inhibitors of mouse Kir2.1 inward-rectifier potassium channel | HEK293-Kir2.1, FluxOR thallium flux fluorescence; active compounds read low | B-score at 10 µM | actives 0.85% (n = 310,000);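 active = fluorescence ratio B-score at or below minus 3 SD of library scores, with starting-brightness B-score within 2 SD, cut at about -4.2 in these data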;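 note: channel flux triggered by added potassium and thallium sulfate stimulus; B-score of peak minus minimum fluorescence over baseline after thallium stimulus; more negative B-score means stronger Kir2.1 block with less thallium influx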
Target sequence (P35561 whole entry, looked up): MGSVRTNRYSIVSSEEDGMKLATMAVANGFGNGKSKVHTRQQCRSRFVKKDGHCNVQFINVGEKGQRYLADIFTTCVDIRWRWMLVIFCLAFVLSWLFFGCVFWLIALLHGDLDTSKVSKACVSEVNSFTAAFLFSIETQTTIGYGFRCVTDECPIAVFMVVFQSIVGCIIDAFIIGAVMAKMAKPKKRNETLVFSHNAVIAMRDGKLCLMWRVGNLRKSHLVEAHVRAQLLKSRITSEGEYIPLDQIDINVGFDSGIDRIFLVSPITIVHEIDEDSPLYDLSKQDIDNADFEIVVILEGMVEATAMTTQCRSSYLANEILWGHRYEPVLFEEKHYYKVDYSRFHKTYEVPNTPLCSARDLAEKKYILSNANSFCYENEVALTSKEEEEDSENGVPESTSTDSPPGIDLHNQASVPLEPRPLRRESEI
A number is an active result; n = inactive; x = no result shown; + = active, no number.

SMILES | Rce1 inhib | PfM18AAP inh | DNA FID counter | Kir21 inh
O=C(CSCc1cccc(Cl)c1)Nc1ccccc1-c1ccccc1 | n | n | n | -5.71
COc1ccc(N2CSC3=C(C#N)C(c4cccc(OC)c4OC)CC(=O)N3C2)cc1 (configuration not stated) | n | 28 | n | n
COc1cc(OC)cc(C(=O)NNC(=O)CN2C(=O)NC(C)(c3ccc(C)cc3)C2=O)c1 (configuration not stated) | n | x | x | n
Cc1c(O)ccc2c(CN3CCN(Cc4ccccc4)CC3)cc(=O)oc12 | n | n | n | n
COc1cc(OC)c(OC)cc1CN1CCN(Cc2ccc(SC)cc2)CC1 | n | n | n | -5.51
CCCCC(C(=O)OCC)C(N)Cc1ccc(F)cc1 (configuration not stated) | n | n | n | -4.7
O=C(N/N=C/c1cc2cc3c(cc2nc1Cl)OCO3)c1ccncc1 | n | n | n | n
CCCC(C(=O)O)n1c(O)c(C=C2N=c3ccccc3=N2)sc1=S (configuration not stated) | n | 30 | n | n
CN(c1ccccc1C(=O)NC1CC2CCC1C2)S(=O)(=O)c1ccccc1 (configuration not stated) | n | n | n | n
COc1cc(CNCc2ccc(SC)cc2)cc(OC)c1 | n | n | n | -5.2
Cc1nc(SC(C(=O)c2ccccc2)c2ccccc2)nc2ccccc12 (configuration not stated) | + | n | n | n
COc1ccc(/C(C)=N/Nc2nncc3ccccc23)cc1 | n | n | n | n
CCC/C=N/Nc1nc2ccccc2s1 | n | 35 | n | n
O=C(N/C(=C/c1ccc(Br)cc1)C(=O)N1CCCCC1)c1ccccc1F | n | n | n | n
CCOc1ccc(S(=O)(=O)Nc2ccc(C(=O)NCC(c3ccco3)N3CCCCC3)cc2)cc1 (configuration not stated) | n | x | x | n
CC1=NN(Cc2ccccc2)C(=O)C1C(c1ccc(Cl)cc1)C(C#N)C#N (configuration not stated) | n | n | n | -5.53
COc1c(CC=C(C)C)cc(C2CC(=O)c3c(O)cc(O)cc3O2)cc1CC=C(C)C (configuration not stated) | n | x | x | n
Cn1cc(Br)c(C(=O)NC2CCCCCC2)n1 | n | n | n | n
CC(C)CCNC(=O)[C@H](Cc1ccccc1)N1Cc2ccccc2C1=O | n | n | n | n
COc1cccc(NC(=O)C2CCN(C(=O)[C@@H]3Cc4ccccc4CN3C(=O)OC(C)(C)C)CC2)c1 | n | n | n | n
S=c1nc[nH]c2c1ncn2C1CCCO1 (configuration not stated) | n | n | n | n
Cc1[nH]c(=S)c(C#N)c(C)c1Cc1ccccc1 | n | n | n | n
O=C(NNC(=O)c1cc2ccccc2cc1O)NC1CCCCC1 | n | 29 | n | n
CCN(CC)Cc1c(C(=O)N/N=C/c2cccc(OCc3cccc(Cl)c3)c2)nnn1-c1nonc1N | n | n | n | n
O=C(O)CSc1cc(NS(=O)(=O)c2ccc(Br)cc2)c2ccccc2c1O | n | n | n | n
SMILES | Rce1 inhib | PfM18AAP inh | DNA FID counter | Kir21 inh
COc1ccc(CN(C)CC2CCCN(CCc3ccccc3C)C2)cc1O (configuration not stated) | n | n | n | -8.8
N#CC1=C(N)C(C#N)(C#N)C(c2ccc[nH]2)C2CCCC=C12 (configuration not stated) | n | n | n | -4.89
O=C(CNS(=O)(=O)c1ccccc1)Nc1ccc(F)cc1F | n | n | n | n
CCOc1ccccc1CNC(=O)Cn1ccc2cc(S(=O)(=O)N3CCCC3)ccc21 | n | n | n | n
Cc1ccc(NC(=O)C2=CCN(S(=O)(=O)c3ccc(F)cc3)CC2)cc1 | n | n | n | n
COc1ccc(S(=O)(=O)CCC(=O)N2c3ccccc3CC2C)cc1 (configuration not stated) | n | n | n | -4.56
COc1ccc2c(c1)CCCN2C(N)=Nc1ccc(Cl)cc1 | n | n | n | -7.6
Cc1ccccc1NC(=O)c1cc[n+]([O-])cc1 | n | n | n | n
COc1ccc(NC(=O)c2ccccc2NS(C)(=O)=O)cc1OC | n | n | n | n
Cc1ccc(C(=O)N2N=C(c3ccccc3O)CC2c2ccccc2)cc1 (configuration not stated) | + | n | n | n
Nc1nc(-c2ccco2)cs1 | n | n | n | n
Cc1cc(C)n2nc(-c3ccc(Cl)cc3)cc2n1 | n | n | n | n
O=C(Nc1ccc(NC(=O)N2CCN(c3ccccc3O)CC2)cc1)N1CCN(c2ccccc2O)CC1 | n | 29 | n | n
COc1ccc(OC)c(C2CC(=O)N3CN(c4ccccc4)CSC3=C2C#N)c1 (configuration not stated) | n | n | n | n
Cc1ccc(N(C)S(=O)(=O)c2ccc(-c3cnc(C4CC4)o3)cc2)cc1 | n | n | n | n
CC(C)c1ccc(O)c(N)c1 | n | n | n | n
OCCn1c(-c2ccc(F)cc2)csc1=Nc1ccccc1 | n | 41 | n | n
CCOc1cc(C(c2c(C)[nH][nH]c2=O)c2c(C)[nH][nH]c2=O)ccc1OCc1ccc([N+](=O)[O-])cc1 | n | n | n | -5.7
COCCNC(=S)N1CCN(Cc2cccc(OC)c2)CC1 | n | n | n | n
Cc1ccccc1CSCC(=O)Nc1ccccc1-c1ccccc1 | n | n | n | -6.9
COc1ccc2cc(C(=O)/C=C/c3cc(OC)c(O)c(OC)c3)ccc2c1 | n | 28.7 | n | n
CCn1c(CC(=O)Nc2ccc(C)cc2)nnc1SCC(=O)N1CCOCC1 | n | n | n | n
CC(C)c1nnc(NC(=O)c2ccc3c(c2)OCO3)s1 | n | n | n | n
CC(=O)N1CCc2cc(S(=O)(=O)CCC(=O)N(C)c3cc(C)ccc3C)ccc21 | n | n | n | n
O=S(=O)(c1ccccc1)N1CCCC1c1nc2ccccc2s1 (configuration not stated) | n | n | n | -4.5
COc1ccc(NS(=O)(=O)c2ccc3oc(=O)c4[nH]c(=O)c(=O)n(C)c4c3c2)cc1 | + | n | n | n
COc1cccc(NC(=O)c2ccccc2-c2ccccc2)c1 | n | n | n | -4.22

Screening results as filed in PubChem BioAssay.
